We go through 70 compounds from PubChem BioAssay AID1259421 (Broad Institute, 2018).

Several values for one entry are separate records, joined by “and”; a condition that tells them apart may be missing. Equal values may be shown once. The whole screen tested about 6,400 compounds, of which about 610 (9.5%) were called active. Rule as the data show it: active = activity change below about -70%; inconclusive = no clear call, values can overlap the other calls; inactive = above that. The list comes from a sample in which actives are over-represented; it also holds similar structures and randomly drawn compounds. Where a structure was tested more than once in an assay, its records may differ in their call.

The experiment is described as follows: Toxoplasma gondii ME49Luc growth in HeLa cells, luciferase, no IFN-y, primary screen (AID 1259421). The settings on record: T. gondii ME49Luc in HeLa, 72 h, stronger effect = lower value, concentration not given here.
On to `Cc1ccc(S(=O)(=O)c2ccc([N+](=O)[O-])o2)cc1`, for which the activity change, negative = inhibition was 10.8% (inactive). As for `C[N+](C)(C)CCOP(=O)(O)OC[C@H](O)CO`, the activity change, negative = inhibition was 7.52% (inactive). With `N[C@@H]1CCCC[C@H]1N.O=C(O)C(=O)O.[Pt]` the figure was 10.5% (inactive); with `COc1cc2c(Nc3ccc(NC(=O)c4ccccc4)cc3)ncnc2cc1OCCCN1CCOCC1`, -50.7% (inactive) and -23.3% (inactive); with `O=C1NC(=O)c2cc(Nc3ccccc3)c(Nc3ccccc3)cc21`, 7.82% (inactive). `O=C(O)CC(=O)C(=O)O`: the activity change, negative = inhibition is 21.8% (inactive). With `CC(=O)O[C@H]1C(=O)[C@@]2(C)[C@H]([C@H](OC(=O)c3ccccc3)[C@]3(O)C[C@H](OC(=O)[C@H](O)[C@@H](NC(=O)c4ccccc4)c4ccccc4)C(C)=C1C3(C)C)[C@]1(OC(C)=O)CO[C@@H]1C[C@@H]2O` the figure was -84.9% (active) and -74.8% (active); with `COc1ccc(-c2coc3cc(O)ccc3c2=O)c(OC)c1`, 11.6% (inactive). To `CN(C)C(=O)c1ccc(S(=O)(=O)c2ccc(NC(=O)C(C)(O)C(F)(F)F)c(Cl)c2)cc1` (stereo not given) belongs -6.06% (inactive); to `CC(C)(C)NCC(O)COc1cccc2c1C[C@H](O)[C@H](O)C2` (stereo not given in full), 4.27% (inactive); to `COc1cc(OC)c2c(OC)c(-c3ccc4c(c3)OCO4)c(=O)oc2c1`, -77.7% (active). With `CCOC(=O)[C@@H](CCc1ccccc1)N[C@H](C)C(=O)N1[C@@H]2CCC[C@H]2C[C@H]1C(=O)O` the figure was 14.6% (inactive); with `N#C/C(=C/c1ccc(O)c(O)c1)C(=O)OCCc1cccs1`, 11.8% (inactive); with `COc1cccc2c1C(=O)c1c(O)c3c(c(O)c1C2=O)C[C@@](O)(C(=O)CO)C[C@@H]3O[C@H]1C[C@H](N)[C@H](O)[C@H](C)O1`, -78.1% (active) and -79.4% (active). As for `Cc1ccc(S(=O)(=O)Nc2nc3ccccc3nc2Nc2ccc3nsnc3c2)cc1`, the activity change, negative = inhibition was 1.14% (inactive). Turning to `CCC(=O)OCC(=O)[C@@]1(OC(=O)CC)[C@H](C)CC2C3C([C@@H](O)C[C@@]21C)[C@@]1(C)C=CC(=O)C=C1C[C@H]3Cl` (stereo not given in full), the activity change, negative = inhibition was 2.29% (inactive). With `C[C@H](NC(=O)/C(C#N)=C/c1ccc(O)c(O)c1)c1ccccc1` the figure was 13.8% (inactive) and 32.8% (inactive); with `Clc1ccc(C(Cn2ccnc2)OCc2csc3c(Cl)cccc23)c(Cl)c1` (stereo not given), -75.6% (active); with `CC(=O)O[C@@H]1CC2C(C)(C)C(=O)C3OC3[C@]2(C)C2CC[C@@]3(C)[C@H](c4ccoc4)OC(=O)C4OC43[C@@]21C` (stereo not given in full), 26.1% (inactive).

As to `CNc1cc(OC)c(C(=O)N[C@@H]2CCN(Cc3ccccc3)[C@H]2C)cc1Cl`, the activity change, negative = inhibition was 15.3% (inactive). Take `OCC1OC(O)C(F)C(O)C1O` (stereo not given): the activity change, negative = inhibition was 8.12% (inactive). To `CC(C)Oc1ccc(-c2cnc3c(-c4ccnc5ccccc45)cnn3c2)cc1` belongs -49.1% (inactive); to `CCC[C@@H](N[C@@H](C)C(=O)N1[C@@H](C(=O)O)C[C@@H]2CCCC[C@@H]21)C(=O)OCC`, 10.1% (inactive); to `COc1ccc2c(c1)OC1(O)COc3cc(OC)c(OC)cc3C1=C2` (stereo not given), 10.6% (inactive). To `CC(=O)N1CCCC1C(=O)O` (stereo not given) belongs 6.22% (inactive); to `CCN(Cc1ccccc1)C(=O)Cn1c(=O)n(C)c2cnc(-c3ccccc3)nc21`, 9.96% (inactive); to `O=C1CCC(c2ccccc2)(C2CCN(Cc3ccc(I)cc3)CC2)C(=O)N1` (stereo not given), 11.1% (inactive). To `CCCC[C@H](C)C[C@H](O)/C=C/[C@H]1[C@H](O)CC(=O)[C@@H]1CCCC/C=C/C(=O)O` belongs -0.328% (inactive). For the compound `COc1cc(NS(C)(=O)=O)ccc1Cc1c2ccccc2nc2ccccc12`, the activity change, negative = inhibition is -78.8% (active).

Take `COC(=O)NC(C)CNc1nccc(-c2cn(C(C)C)nc2-c2cc(Cl)cc(NS(C)(=O)=O)c2F)n1` (stereo not given): the activity change, negative = inhibition is -71.5% (active). To `COc1cc([C@@H]2c3cc4c(cc3[C@@H](O[C@@H]3O[C@@H]5CO[C@@H](c6cccs6)O[C@H]5[C@H](O)[C@H]3O)[C@H]3COC(=O)[C@H]23)OCO4)cc(OC)c1O` belongs -72.9% (active); to `NCCCCNS(=O)(=O)c1ccc2c(Cl)cccc2c1`, 2.08% (inactive); to `O=c1cc(-c2ccccc2O)oc2cc(O)ccc12`, 190% (inactive). To `O=c1cc[nH]c(=O)[nH]1` belongs 14.2% (inactive); to `CC(C)CCOC(=O)c1ccc(N(C)C)cc1`, 67.6% (inactive). Take `O=C(Nc1cc(Cl)cc(Cl)c1O)c1c(O)c(Cl)cc(Cl)c1Cl`: the activity change, negative = inhibition is 1.68% (inactive).

As to `Cc1ccc(NC2=CC(=O)c3sc(C)nc3C2=O)cc1`, the activity change, negative = inhibition was -74.1% (active). As for `CC(C)(C)Cn1c(N)nc2ccc(-c3[nH]c(C(C)(C)C)nc3-c3ccc(F)cc3)nc21`, the activity change, negative = inhibition is -83.7% (active). As to `CCCc1ncc(C(=O)O)s1`, the activity change, negative = inhibition was 6.47% (inactive). To `Nc1nc(Nc2ccc3c(c2)CC[C@@H](N2CCCC2)CC3)nn1-c1cc2c(nn1)-c1ccccc1CCC2` belongs -85.1% (active); to `COc1ccc(/C=C/C(=O)c2cc(O)ccc2O)cc1`, 13.6% (inactive). Consider `COc1cc([C@@H]2c3cc4c(cc3[C@@H](O[C@@H]3O[C@@H]5CO[C@@H](C)O[C@H]5[C@H](O)[C@H]3O)[C@H]3COC(=O)[C@H]23)OCO4)cc(OC)c1O`, for which the activity change, negative = inhibition was -10.1% (inactive) and -3.38% (inactive) and 9.65% (inactive). To `NC(Cc1ccccn1)c1ccccc1` (stereo not given) belongs 13% (inactive); to `CCCCCC/C=C\CCCCCCCc1cccc(O)c1C(=O)O`, 6.32% (inactive); to `C1CCC2(CC1)CCNCC2`, -1.4% (inactive).

`CC(C)(C)c1cc(C(C)(C)C)c(NC(=O)c2c[nH]c3ccccc3c2=O)cc1O`: the activity change, negative = inhibition was -81.7% (active). `CCCN(CCc1cccs1)[C@H]1CCc2c(O)cccc2C1`: the activity change, negative = inhibition was 10.9% (inactive). With `COc1cccc2cc(-c3nc(C4CCC(C(=O)O)CC4)n4ncnc(N)c34)[nH]c12` (stereo not given), the activity change, negative = inhibition was -19.8% (inactive).

Take `CC(=O)OCC(=O)[C@H]1CCC2C3CC=C4C[C@@H](O)CC[C@]4(C)C3CC[C@@]21C` (stereo not given in full): the activity change, negative = inhibition is 7.77% (inactive).

As for `Cn1c(COc2ccc(CC3SC(=O)NC3=O)cc2)nc2ccccc2c1=O` (stereo not given), the activity change, negative = inhibition is -40.6% (inactive). With `CCn1c(N)c(C(=O)NC)c(=O)c2ccc(C#C[C@@](C)(O)COC)nc21` the figure was 13.3% (inactive); with `CCCCCCCC/C=C\CCCCCCCC(=O)N[C@@H](CO)Cc1ccc(O)cc1`, 4.92% (inactive); with `C[C@H](Oc1cc(-c2cnn(C3CCNCC3)c2)cnc1N)c1c(Cl)ccc(F)c1Cl`, -84.6% (active) and 9.96% (inactive). With `CNc1ncnc2c1ncn2[C@@H]1O[C@H](CO)[C@@H](O)[C@H]1O` the figure was 13.6% (inactive); with `O=[Si]=O`, 10.7% (inactive).

In the case of `CCc1ccc(OCc2ccccc2C(=O)Nc2ccc3nc(C)cc(N)c3c2)cc1`, the activity change, negative = inhibition is -82.4% (active). With `Cc1cc(-c2cc(OC(=O)c3ccccc3)ccc2Cl)cc2nnc(Nc3ccc(OCCN4CCCC4)cc3)nc12` the figure was 7.81% (inactive); with `COC1C=COC2(C)Oc3c(C)c(O)c4c(c3C2=O)C2(C=C(NC(=O)/C(C)=C\C=C/C(C)C(O)C(C)C(O)C(C)C(OC(C)=O)C1C)C4=O)OCC(=O)O2` (stereo not given), -2.28% (inactive); with `CCCCC/C=C\C[C@@H](O)/C=C/C=C/C=C\[C@@H](O)CCCC(=O)O`, 7.41% (inactive).

With `COC(=O)C[C@H]1C(C)(C)C(=O)[C@@H]2CC3=C(CC[C@]4(C)C3=CC(=O)O[C@H]4c3ccoc3)[C@@]1(C)C2=O`, the activity change, negative = inhibition is 16.4% (inactive). `CN1C(C(=O)Nc2ccccn2)C(=O)c2sc(Cl)cc2S1(=O)=O` (stereo not given): the activity change, negative = inhibition was 6.43% (inactive).

`CCC[C@H](NC(=O)[C@@H]1[C@H]2CCC[C@H]2CN1C(=O)[C@@H](NC(=O)[C@@H](NC(=O)c1cnccn1)C1CCCCC1)C(C)(C)C)C(=O)C(=O)NC1CC1`: the activity change, negative = inhibition was -72.4% (active).

On to `Cc1cn(-c2cc(NC(=O)c3ccc(C)c(Nc4nccc(-c5cccnc5)n4)c3)cc(C(F)(F)F)c2)cn1`, for which the activity change, negative = inhibition is -85.2% (active) and -76.5% (active).

Regarding `CCCCCCC(=O)OC1CC(C)(C)NC(C)(C)C1`, the activity change, negative = inhibition is 10.7% (inactive) and -2.86% (inactive).

On to `COc1cc2ncnc(Oc3cccc(NC(=O)Nc4cc(C(C)(C)C(F)(F)F)on4)c3)c2cc1OC`, for which the activity change, negative = inhibition is -78.4% (active). To `NC(=O)c1nc(F)c[nH]c1=O` belongs 2.13% (inactive); to `C=C1CC[C@H](O)C/C1=C/C=C1\CCC[C@]2(C)[C@@H]([C@H](C)CC[C@@H](O)C(C)(C)O)CC[C@@H]12`, 1.97% (inactive); to `COc1cc(O)c(C(=O)c2ccccc2)cc1O`, 6.03% (inactive). To `Nc1cccc2c(=O)[nH][nH]c(=O)c12` belongs 7.31% (inactive); to `CC1(C)CC1C(=O)N/C(=C\CCCCSCC(N)C(=O)O)C(=O)O` (stereo not given), 8.4% (inactive).
